# Assay results from PubChem BioAssay AID504327 (National Center for Advancing Translational Sciences (NCATS), 2011).
# About 820 (0.21%) of roughly 390,000 compounds were called active. About 3% were inconclusive and are not listed. The list comes from a sample in which actives are over-represented; it also holds similar structures and randomly drawn compounds. Unmarked numbers belong to inactive results. Calls come from the whole dose curve; as a rule, active = well fitted inhibition curve with a large enough effect; inconclusive = small, poorly fitted or top-dose-only effect, or another doubt; inactive = no such curve, though single readings can be large or run the other way.
# Biological target: Histone acetyltransferase KAT2A (Homo sapiens) (UniProt Q92830)
# Assay: qHTS Assay for Inhibitors of GCN5L2
# Conditions: GCN5L2 HAT assay, ThioGlo1 CoA-SH fluorescence; series mostly up to 58.9 µM; activity change, negative = inhibition: at the top concentration
# Source text: Histone acetyltransferase (HAT) enzymes transfer a […] group from acetyl-coenzyme A to the epsilon-amino group of conserved lysine residues of N-terminal histone tails. Acetylation results in charge neutralization of this positively charged amino acid, decreasing interactions with the […] backbone and making the DNA more accessible for transcription. HATs have been recognized as an emerging drug target for treatment of cancer, diabetes, asthma, chronic obstructive pulmonary disease, cardiac disease, and viral infection. Protein identified with HAT activity include the […] like 2 (GCN5L2, a.ka. Histone acetyltransferase KAT2A) which acetylates histone H3 at Lys9, 14, 18, 13, and to lesser extent histones H4 and H2B. This activates transcription of the gene by modulating chromatin structure and installing the acetyllysine recognition mark for bromodomain-containing coactivator proteins.
# A quantitative high throughput screen was developed to identify small molecule inhibitors. The assay is based on the principle that it measures formation of reduced CoA with the pro-fluorescent maleimide derivative ThioGlo1 that becomes fluorescent upon reaction with the free thiol of CoA.
# A large number of artifacts are expected in this primary screen, compounded by the assay format (fluorescent artifacts) and by the high top concentration tested for each substance. This BioAssay data deposition should be used with caution, and counterscreen and secondary assay validation is essential since very few actives from the primary screen are expected to be true inhibitors of GCN5L2.
# [2] Yasgar, et al. Compound Management for Quantitative High-Throughput Screening. JALA. 2008 Apr;13(2):79-89.
# [3] Inglese, et al. Quantitative high-throughput screening: a titration-based approach that efficiently identifies biological activities in large chemical libraries. Proc Natl Acad Sci. 1;103(31):11473-8. 2006. PMID: 16864780
# NIH Molecular Libraries Probe Production Network [MLPCN]
# NIH Chemical Genomics Center [NCGC]
# Structural Genomics Consortium (SGC)
# To each well of a 1,536w plate, 3ul of GCN5L2 (final concentration 20nM, in 50mM HEPES, 0.1mM EDTA (pH 7.5), 0.01% Tween-20 buffer) are added using a Kalypsys dispenser. Only buffer is added to some wells as a control. A Kalypsys pin-tool transferred 23nl of library compound solution in DMSO to each well, as well as the control inhibit garcinol. . Following a 15 min incubation of enzyme with compounds at room temperature, 1ul mixture of ThioGlo1 (50uM final), H3(1-25) peptide (75uM final), and Acetyl-CoA (70uM final) is added. Plates are read immediately on the ViewLux (PerkinElmer) (Ex340nm/Em540nm) for a 0 min read, incubated for 20 min at room temperature, and read again on the ViewLux with the same settings. The initial read was carried out to identify compounds that are potentially fluorescent.
# % is set by controls: 0 for no effect and ±100 for the full control effect; potency is the fitted concentration of half-maximal effect.
# Histone acetyltransferase KAT2A (Homo sapiens), sequence (Q92830 whole entry, looked up): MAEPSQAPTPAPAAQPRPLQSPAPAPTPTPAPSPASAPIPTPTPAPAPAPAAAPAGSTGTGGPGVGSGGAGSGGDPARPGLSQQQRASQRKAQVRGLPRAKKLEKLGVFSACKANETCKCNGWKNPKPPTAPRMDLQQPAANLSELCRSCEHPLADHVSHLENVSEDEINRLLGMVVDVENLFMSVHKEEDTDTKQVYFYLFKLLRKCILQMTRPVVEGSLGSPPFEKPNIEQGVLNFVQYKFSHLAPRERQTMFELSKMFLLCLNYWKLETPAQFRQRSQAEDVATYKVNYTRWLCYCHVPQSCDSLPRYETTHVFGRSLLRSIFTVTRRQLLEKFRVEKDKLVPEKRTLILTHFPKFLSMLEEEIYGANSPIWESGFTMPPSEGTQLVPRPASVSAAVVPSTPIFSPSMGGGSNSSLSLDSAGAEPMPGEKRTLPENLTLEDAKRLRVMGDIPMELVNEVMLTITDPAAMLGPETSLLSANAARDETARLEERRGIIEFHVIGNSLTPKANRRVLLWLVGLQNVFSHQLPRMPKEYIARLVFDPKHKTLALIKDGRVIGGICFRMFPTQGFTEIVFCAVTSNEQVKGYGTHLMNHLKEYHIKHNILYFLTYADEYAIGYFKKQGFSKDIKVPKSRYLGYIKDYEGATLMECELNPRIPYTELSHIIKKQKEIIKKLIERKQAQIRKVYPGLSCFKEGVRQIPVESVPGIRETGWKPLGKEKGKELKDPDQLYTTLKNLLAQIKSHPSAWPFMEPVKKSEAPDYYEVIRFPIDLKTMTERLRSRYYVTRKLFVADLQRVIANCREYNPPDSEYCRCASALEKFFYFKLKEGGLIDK
Structure (SMILES),"activity change, negative = inhibition",Potency
Cc1ccnc(-n2sc3ccccc3c2=O)n1,,3.16 µM (active)
CC(O)[C@@H](N)C(=O)O (some centres undefined),-8.25%,
CCCCCCCCCc1ccc(OCCOCCOCCOCCOCCOCCOCCOCCOCCO)cc1,27.3%,
COc1ccc(CNc2ncnc3ccc(-c4cccnc4)cc23)c(OC)c1,-12.1%,
Cc1ccccc1CSCCNC(=O)c1ccc(N(C)S(=O)(=O)c2ccccc2)cc1,,2.24 µM (active)
Cc1ccc(C)c(NC(=O)COC(=O)Cn2c(C)csc2=O)c1,-26.1%,
Cc1c(C(=O)OC(C)C)sc(NC(=O)c2cccnc2)c1C#N,,3.16 µM (active)
Brc1ccc(C2=NCCC(c3ccccc3)O2)cc1 (centres undefined),16.1% [at 88.6 µM],
O=c1c(-c2ccc(F)cc2)nc2cnc(N3CCNCC3)nc2n1Cc1cccs1,-23.1%,
CN1CCN(c2ncc3nc(-c4ccc(Cl)cc4)c(=O)n(-c4ccccc4)c3n2)CC1,-9.91%,
COc1ccccc1N1CCN(C[C@@H]2CN3C(=O)N(C)c4ccccc4C3=N2)CC1,-10.7%,
CCOC(=O)Cn1c(=O)sc2cccc(Cl)c21,0.871%,
COc1cccc(-c2cc(NCCc3c[nH]c4ccc(OC)cc34)ncn2)c1,-21.1%,
COCCNc1ncnc2ccc(-c3cccnc3)cc12,-18.5%,
Cc1cccc(CNc2cc(-c3ccccc3Cl)ncn2)c1,-15.1%,
CC(=O)CC(c1ccccc1)C1C(=O)Oc2ccccc2C1=O (centres undefined),-14.4%,
C=CCC1CCC(=O)N2CCCC12 (centres undefined),-15.7% [at 135 µM],
CC(=O)N1CCN(C(=O)c2cc(-c3ccc(C)o3)nc3ccccc23)CC1,,20 µM (active)
CC(C)(O/N=C(\C(=O)N[C@@H]1C(=O)N2C(C(=O)[O-])=C(C[n+]3ccccc3)CS[C@@H]12)c1csc(N)n1)C(=O)O,-8.44% [at 21.4 µM],
Cc1ccc(Cl)cc1NC(=O)C(C)n1nnc2sc(-c3ccccc3)cc2c1=O (centres undefined),,31.6 µM (active)
CC1CC[C@@]23CCC4(C)[C@@]5(C)CCC6C(C)(C)C(O)CC[C@@]6(C)C5C=C[C@@]4(OC2=O)C3C1C (some centres undefined),-10.8%,
CC(N)(C(=O)O)c1ccc(-c2nn[nH]n2)cc1 (centres undefined),,inactive

Structure (SMILES),"activity change, negative = inhibition",Potency
Cn1cc(-c2nc3cncnc3n(-c3ccccc3)c2=O)c2ccccc21,-4.06%,
COc1ccc2[nH]cc(CCNc3ncnc4ccc(-c5ccc(C(=O)N(C)C)cc5)cc34)c2c1,-4.79%,
CN1CCN2c3ccccc3Cc3ccccc3[C@@H]2C1,-1.21% [at 21.4 µM],
CC1OC(OCC2OC(Oc3c(-c4ccc(O)c(O)c4)oc4cc(O)cc(O)c4c3=O)C(O)C(O)C2O)[C@@H](O)C(O)C1O (some centres undefined),-15.9%,
CC1(C)C=CC(=O)[C@]2(C)C1CC(=O)[C@]1(C)C2CC[C@@]2(C)C(c3ccoc3)OC(=O)C3OC321 (some centres undefined),,inactive
Oc1ccc2c(c1)OCC1c3cc4c(cc3OC21)OCO4 (centres undefined),4.11%,
O=c1c(CCc2ccccc2)nc2cncnc2n1C1CC1,0.326%,
Cc1ccccc1CSCCNC(=O)c1ccc(Cl)c(S(=O)(=O)N2CCOCC2)c1,2.44%,
CCC(CCC(C)C1CCC2C3CC=C4CC(O)CC[C@@]4(C)C3CC[C@@]12C)C(C)C (some centres undefined),2.86%,
COCCn1c(=O)c(-c2ccccc2)nc2cnc(N3CCOCC3)nc21,-22.9%,
C[C@@H]1O[C@@H](OC[C@H]2O[C@@H](Oc3cc(O)c4c(c3)O[C@H](c3ccc(O)c(O)c3)CC4=O)[C@H](O)[C@@H](O)[C@@H]2O)[C@H](O)[C@H](O)[C@H]1O,-18.7%,
COC(=O)N1CCC[C@@]2(CCN(C(=O)NC(C)C)C2)C1,-1.27%,
O=C(c1cc(C(F)(F)F)cc(C(F)(F)F)c1)N1CCC2(CCCN(c3ccccn3)C2)CC1,-12.1%,
CC1=C/C(=N\OS(=O)(=O)c2ccccc2)C=CC1=O,,14.1 µM (active)
Cn1cc(-c2nc3cnc(N4CCNCC4)nc3n(CCC#N)c2=O)c2ccccc21,-38.3%,
COc1cc2c(cc1OC)CC(=O)N(CCCN(C)C[C@H]1Cc3cc(OC)c(OC)cc31)CC2,-3.71%,
COc1cccc(Cn2c(=O)c(-c3cc(F)cc(F)c3)nc3cnc(OC)nc32)c1,-18.4%,
CCCCOc1ccc(Cn2c(=O)oc3ccc(C)cc32)cc1OC,-18.2%,
O=C(c1csnn1)N1CCC[C@@]2(CCN(c3cccc(-c4ccccc4)c3)C2)C1,-17.1%,
Nc1nc2[nH]c(=O)c(=O)[nH]c2c(=O)[nH]1,3.18%,
CCOCCOC(=O)C(C)Oc1ccc(Oc2ncc(C(F)(F)F)cc2Cl)cc1 (centres undefined),0%,
C=CC(=O)c1ccc2ccccc2c1,-23.4%,

Structure (SMILES),"activity change, negative = inhibition",Potency
COc1ccccc1CNC(=O)c1ccc(N(C)S(=O)(=O)c2ccc(C)cc2)cc1,-9.17%,
COc1cccc(Nc2ncc3ncc(=O)n(C4CC4)c3n2)c1,-6.14%,
CC1C(O)CC2C(C(=O)O)=CO[C@@H](O[C@H]3OC(CO)C(O)C(O)C3O)C21 (some centres undefined),2.16%,
COc1ccc(NC(=O)N2CC3(CCN(C(C)=O)CC3)C2)cc1,-3.46%,
O=C1OC(C(O)CO)C(O)=C1O (centres undefined),-3.15%,
CC(C)NC(=O)N1CC[C@@]2(CCCN(C(=O)c3ccco3)C2)C1,-4.07%,
CCNc1ncc2ncc(=O)n(Cc3cccc(OC)c3)c2n1,-13.7%,
Cc1cnc(CNc2cc(-c3c(C)noc3C)ncn2)cn1,-10.5%,
O=P(O)(O)C(O)c1ccc2ccccc2c1 (centres undefined),9.85%,
C[C@@H]1C[C@H]2[C@@H]3C[C@H](F)C4=CC(=O)C=C[C@@]4(C)[C@]3(F)[C@H](O)C[C@]2(C)[C@@]1(O)C(=O)CO,5.37% [at 21.4 µM],
CCNc1ncc2nc(CCc3ccccc3)c(=O)n(-c3ccc(OC)cc3)c2n1,2.19%,
CCCCC/C=C\CC1OC1CCCCCCCC(=O)O (centres undefined),13.4%,
c1ccc2c(Nc3ccncc3)nc(-c3ccoc3)nc2c1,-26.1%,
Nc1ncnc2c1c(I)cn2[C@@H]1C[C@H](N)[C@@H](O)[C@H]1O,-11.2%,
C=C1C(=CC=C2CCC[C@@]3(C)[C@@H]2CC[C@H]3[C@H](C)CCCC(C)C)C[C@@H](O)C[C@@H]1O,-15.3%,
CC1(C)OC2CC3C4CCC5=CC(=O)CCC5(C)C4(F)C(O)CC3(C)[C@]2(C(=O)CCl)O1 (some centres undefined),4.95%,
CS(=O)(=O)N1CCC2(CC1)CN(Cc1ccccc1)C2,-8.7%,
Cc1ccc(S(=O)(=O)N2CCCCC2)cc1NC(=O)c1cccnc1,-1.42%,
CCCCOC(=O)Cn1c(=O)n(CC(=O)OCCCC)c2cc(C)ccc21,,31.6 µM (active)
CCOC(=O)c1sc(NC(=O)CSc2nc(C)cc(C(F)(F)F)n2)c(C#N)c1C,0%,
